From PubChem BioAssay (Tox21)
Several values for one entry are separate records, joined by “and”; a condition that tells them apart may be missing. Equal entries are not always repeated. Records with an inconclusive call do not appear. Where a call stands in place of a potency, no number is given. Unmarked numbers belong to inactive results. Activity calls are given as the source filed them. Calls follow the shape of the dose curve; as a rule, active = well fitted cell-killing curve with a large enough effect in the repeat runs; inconclusive = weak or mixed curves, or effect the other way; inactive = flat fitted curve, though single readings scatter.

How the values were obtained:
[1] = cAMP Responsive Elements (CRE) small molecule antagonists, cell-based qHTS assay: qHTS cell viability counter screen (AID 2060913); also: nearly all actives have a fitted effect of over 40% in size
Procedure, shortened: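 Cytotoxicity read in the same wells as the CRE-bla HEK293T antagonist assay: after 3 h compound with 0.25 uM NKH477 final and 2 h beta-lactamase substrate, CellTiter-Glo luminescence measured.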

[2] = cAMP Responsive Elements (CRE) small molecule agonists, cell-based qHTS assay: qHTS cell viability counter screen (AID 2060914);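 also: viability read after 3 h of compound exposure; nearly all actives have a fitted effect of over 50% in size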
Procedure, shortened: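 CRE-bla HEK 293T cells, plated 18 h at 37 °C, were exposed to compounds for 3 h at 37 °C/5% CO2. Viability was then measured in the same wells by CellTiter-Glo luminescence after 30 min at room temperature.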
Potency is read from the fitted curve at half-maximal effect.

| SMILES | Potency [1] | Potency [2] | viability change, negative = cytotoxic [1] | activity change, negative = cytotoxicity [2] |
| --- | --- | --- | --- | --- |
| OCC1CCCO1 (centres undefined) | inactive | inactive | – | – |
| CCOC(=O)c1ccc(C#Cc2ccc3c(c2)C(C)(C)CCS3)nc1 | inactive | inactive | – | – |
| CCOC(=O)c1ccccc1O | inactive | inactive | – | – |
| CCC(C)N (centres undefined) | inactive | inactive | – | – |
| COC(=O)c1ccc(NC(C)=O)cc1OC | inactive | inactive | – | – |
| O=C(O)CC(C(=O)O)C(CC(=O)O)C(=O)O (centres undefined) | inactive | inactive | – | – |
| COc1cc2c3cc1Oc1cc(ccc1O)C[C@@H]1c4c(cc(OC)c(O)c4Oc4ccc(cc4)C[C@@H]3N(C)CC2)CC[N+]1(C)C | inactive | inactive | – | – |
| CCC(=O)Nc1ccc(O)cc1 | inactive | inactive | – | – |
| CCCCCCC(C)(C)S | inactive | inactive | – | – |
| CC(CN=Cc1ccccc1O)N=Cc1ccccc1O (centres undefined) | inactive | inactive | – | – |
| O=C(NS(=O)(=O)/C=C/c1ccccc1)c1ccc(F)cc1Cl | inactive | inactive | – | – |
| O=C(CCCCCCC(=O)Nc1ccccc1)NO | inactive | inactive | – | – |
| NC(=O)Cc1cccc(C(=O)c2ccccc2)c1N | inactive | inactive | – | – |
| CC(C)SCc1ccco1 | inactive | inactive | – | – |
| CCOC(=O)C1OC1c1ccccc1 (centres undefined) | inactive | inactive | – | – |
| C[C@]12CCC(=O)C=C1CC[C@@H]1[C@@H]2[C@@H](O)C[C@@]2(C)[C@H]1CC[C@]2(O)C(=O)CO | inactive | inactive | – | – |
| Nc1nc2ccccc2[nH]1 | inactive | inactive | – | – |
| NC(N)=N/N=C/c1c(Cl)cccc1Cl | inactive | inactive | – | – |
| Cc1ccc(O)c(N)c1 | inactive | inactive | – | – |
| CCc1c(C(=O)O)c(=O)cnn1-c1ccc(Cl)cc1 | inactive | inactive | – | – |
| CCCCN(CCCC)C(=O)N(CCCC)CCCC | inactive | inactive | – | – |
| Nc1cccc(S(=O)(=O)O)c1 | inactive | inactive | – | – |
| CCCCCCCCCCCCCCCCC | inactive | inactive | – | – |

| SMILES | Potency [1] | Potency [2] | viability change, negative = cytotoxic [1] | activity change, negative = cytotoxicity [2] |
| --- | --- | --- | --- | --- |
| NC[C@H]1O[C@H](O[C@H]2[C@H](O[C@@H]3O[C@H](CO)[C@@H](O)[C@H]3O)C(O)[C@H](N)C[C@@H]2N)[C@H](N)[C@@H](O)[C@@H]1O (some centres undefined) | – | – | 2.15% [at 8.39 µM] | 13.8% [at 8.39 µM] |
| CCOc1cc(NC(C)=O)ccc1C(=O)OC | inactive | inactive | – | – |
| NC(=O)c1cc[n+](CC2=C(C(=O)[O-])N3C(=O)[C@@H](NC(=O)Cc4cccs4)[C@H]3SC2)cc1 | inactive | inactive | – | – |
| CC1=NN(c2ccccc2)C(=O)C1 | inactive | inactive | – | – |
| CCCCCC1=CCCC1=O | inactive | inactive | – | – |
| CN(C)CCN1CCN(c2cccc(Cl)c2)C1=O | inactive | inactive | – | – |
| C=CCCC | inactive | inactive | – | – |
| CCCC/C=C\CCCCCCCCCC=O | inactive | inactive | – | – |
| C=C(C)C(=O)O | inactive | inactive | – | – |
| Nc1ncnc2nc[nH]c12 | inactive | inactive | – | – |
| O=Nc1ccc(O)cc1 | inactive | inactive | – | – |
| OCCOCCOCCO | inactive | inactive | – | – |
| O=C(Nc1ccc([N+](=O)[O-])cc1)Nc1ccc([N+](=O)[O-])cc1 (tested in a mixture with another compound) | inactive | inactive | – | – |
| COc1ccc2nc(SCc3ncc(C)c(OC)c3C)[nH]c2c1 | inactive | inactive | – | – |
| Nc1nc(-c2ccccc2)cs1 | inactive | inactive | – | – |
| CC(C)CCCCCCc1ccc(O)cc1 | 55.4 µM (active) and 27.3 µM (active) | 55.4 µM (active) and 30.6 µM (active) | – | – |
| O=C(O)Cn1c(C(=O)Nc2nc(-c3ccccc3Cl)cs2)cc2ccccc21 | inactive | inactive | – | – |
| C[N+]1(C)CCCC(OC(=O)C(O)(c2ccccc2)c2ccccc2)C1 (centres undefined) | inactive | inactive | – | – |
| CCc1nc(N)nc(N)c1-c1ccc(Cl)cc1 | inactive | inactive | – | – |
| CC/C=C\CCOC(C)OCC (centres undefined) | inactive | inactive | – | – |
| COC(=O)c1ccc([N+](=O)[O-])cc1 | inactive | inactive | – | – |
| CC(C)[C@H]1CC[C@@H](C)CC1=O | inactive | inactive | – | – |
| CC(C)[C@H]1CC[C@H](C)C[C@@H]1O | inactive | inactive | – | – |

| SMILES | Potency [1] | Potency [2] | viability change, negative = cytotoxic [1] | activity change, negative = cytotoxicity [2] |
| --- | --- | --- | --- | --- |
| CCOCC(O)COc1ccc(NC(=O)CC[S+](C)C)cc1 (centres undefined) | inactive | inactive | – | – |
| COc1ccc(CCO)cc1 | inactive | inactive | – | – |
| CC(C)CCCCCCN | inactive | inactive | – | – |
| Nc1nnnn1-c1ccccc1 | inactive | inactive | – | – |
| Cc1cc(CC(=O)O)c(C)n1-c1ccc(Cl)cc1 | inactive | inactive | – | – |
| C[C@]12C(=O)OC(=O)[C@H]1[C@H]1C=C[C@@H]2C1 | inactive | inactive | – | – |
| COc1cccc(OC)c1 | inactive | inactive | – | – |
| CC[C@]1(O)C[C@@H]2CN(CCc3c([nH]c4ccccc34)[C@@](C(=O)OC)(c3cc4c(cc3OC)N(C)[C@H]3[C@@](O)(C(=O)OC)[C@H](OC(C)=O)[C@]5(CC)C=CCN6CC[C@]43[C@@H]65)C2)C1 | inactive | inactive | – | – |
| CCO[Si](CCCCl)(OCC)OCC | inactive | inactive | – | – |
| COC(C)COC(C)COC(C)CO (centres undefined) | inactive | inactive | – | – |
| CC[Si](OC(C)=O)(OC(C)=O)OC(C)=O | inactive | inactive | – | – |
| CNc1ccc([N+](=O)[O-])cc1 | inactive | inactive | – | – |
| C#C[C@]1(O)CC[C@H]2[C@@H]3[C@H](C)CC4=C(CCC(=O)C4)[C@H]3CC[C@@]21C | inactive | inactive | – | – |
| N#CCC(=O)NN | inactive | inactive | – | – |
| CC(C)(C)c1ccc(C(O)CCCN2CCC(C(O)(c3ccccc3)c3ccccc3)CC2)cc1 (centres undefined) | inactive | inactive | – | – |
| NC(=O)Nc1nc2ccccc2[nH]1 | inactive | inactive | – | – |
| NC(=O)c1ccccc1C(N)=O | inactive | inactive | – | – |
| COC(C)OC | inactive | inactive | – | – |
| O=C1OC2(c3cc(Br)c(O)c(Br)c3Oc3c2cc(Br)c(O)c3Br)c2c(Cl)c(Cl)c(Cl)c(Cl)c21 | inactive | inactive | – | – |
| O[C@@H](CNC[C@H](O)[C@H]1CCc2cc(F)ccc2O1)[C@@H]1CCc2cc(F)ccc2O1 | inactive | inactive | – | – |
| Oc1ccc(O)cc1 | inactive | inactive | – | – |
| NC(CO)(CO)CO | inactive | inactive | – | – |
| O=c1[nH]nnc2ccccc12 | inactive | inactive | – | – |

| SMILES | Potency [1] | Potency [2] | viability change, negative = cytotoxic [1] | activity change, negative = cytotoxicity [2] |
| --- | --- | --- | --- | --- |
| O=c1cc[nH]c(=O)[nH]1 | inactive | inactive | – | – |
| CCc1cc(C(N)=S)ccn1 | inactive | inactive | – | – |
| Cc1oc2c(NC(=O)c3c(Cl)cccc3Cl)cccc2c1C(C)(C)O | inactive | inactive | – | – |
| O=S(O)CO | inactive | inactive | – | – |
| C=C(C)C(=O)OCCNC(C)(C)C | inactive | inactive | – | – |
| c1ccc(-c2ccccn2)nc1 | inactive | inactive | – | – |
| COc1ccc(N=[N+]([O-])c2ccc(OC)cc2)cc1 | inactive | inactive | – | – |
| CC(=O)OCC(=O)[C@@]1(OC(C)=O)[C@@H](C)C[C@H]2[C@@H]3C[C@H](F)C4=CC(=O)C=C[C@]4(C)[C@@]3(F)[C@@H](O)C[C@@]21C | inactive | inactive | – | – |
| O=C(OCc1ccccc1)c1ccccc1O | inactive | inactive | – | – |
| Cc1cnccn1 | inactive | inactive | – | – |
| CC(C)(C)N | inactive | inactive | – | – |
| SCCOCCOCCS | inactive | inactive | – | – |
| C=CC(=O)CC | inactive | inactive | – | – |
| CC(C)C(=O)OCCc1ccccc1 | inactive | inactive | – | – |
| COc1cc(Cl)c(OC)cc1N | inactive | inactive | – | – |
| C=CCCCCCCCCC(=O)OCCCC | inactive | inactive | – | – |
| CC1=CC(C)C(C=O)C(C)C1 (centres undefined) | inactive | inactive | – | – |
| CCCCCCCOC(=O)c1ccc(O)cc1 | inactive | inactive | – | – |
| CC[C@@]1(O)C(=O)OCc2c1cc1n(c2=O)Cc2cc3c(CN(C)C)c(O)ccc3nc2-1 | inactive | inactive | – | – |
| CC[C@H](NC(C)C)[C@H](O)c1ccc(O)c2[nH]c(=O)ccc12 | inactive | inactive | – | – |
| O=[N+]([O-])c1ccc(/C=C/c2ccc([N+](=O)[O-])cc2S(=O)(=O)O)c(S(=O)(=O)O)c1 | inactive | inactive | – | – |
| CC1CCCNC1 (centres undefined) | inactive | inactive | – | – |
| CCCCCCCCCCCCOC(=O)c1ccc(O)cc1 | inactive | inactive | – | – |

| SMILES | Potency [1] | Potency [2] | viability change, negative = cytotoxic [1] | activity change, negative = cytotoxicity [2] |
| --- | --- | --- | --- | --- |
| COC(=O)C1CC(=O)C(C(=O)OC)CC1=O (centres undefined) | – | – | 18.8% [at 8.39 µM] | -4.18% [at 8.39 µM] |
| COc1cccc2sc(N)nc12 | inactive | inactive | – | – |
| COC(=O)CCCCC(=O)OC | inactive | inactive | – | – |
| Cc1ccc2c(Cl)cc(Cl)c(O)c2n1 | inactive | inactive | – | – |
| Oc1ccccc1O | inactive | inactive | – | – |
| Cc1ccccc1S | inactive | inactive | – | – |
| CCNc1nc(NC(C)CC)nc(OC)n1 (centres undefined) | inactive | inactive | – | – |
| CC(C)(C)CC(C)(C)c1ccc(OCCOCC[N+](C)(C)Cc2ccccc2)cc1 | 27.3 µM (active) and 29.8 µM (active) | 54.4 µM (active) and 29.8 µM (active) | – | – |
| O=C(CCN1CCN(CCO)CC1)N1c2ccccc2Sc2ccc(C(F)(F)F)cc21 | inactive | inactive | – | – |
| CCC(=O)Nc1cccc(N)c1 | inactive | inactive | – | – |
| COc1ccc(Cl)cc1C(=O)NCCc1ccc(S(=O)(=O)NC(=O)NC2CCCCC2)cc1 | inactive | inactive | – | – |
| Cc1cnc(C(=O)NCCc2ccc(S(=O)(=O)NC(=O)NC3CCCCC3)cc2)cn1 | inactive | inactive | – | – |
| COc1ccccc1NC(=O)CC(C)=O | inactive | inactive | – | – |
| CC(=O)CC(c1ccc([N+](=O)[O-])cc1)c1c(O)c2ccccc2oc1=O (centres undefined) | inactive | inactive | – | – |
| C[C@H]1C[C@@H]2[C@H]([C@@H](O)C[C@@]3(C)[C@H]2CC[C@]3(O)C(=O)CO)[C@@]2(C)C=CC(=O)C=C12 | inactive | inactive | – | – |
| CCOC(=O)OC(C)OC(=O)[C@@H]1N2C(=O)[C@@H](NC(=O)[C@H](N)c3ccccc3)[C@H]2SC1(C)C (some centres undefined) | inactive | inactive | – | – |
| CCc1ccc(O)cc1 | inactive | inactive | – | – |
| O=CCCCC=O | inactive | inactive | – | – |
| Cc1cc(N)c2cc(NC(=O)Nc3ccc4nc(C)cc(N)c4c3)ccc2n1 | inactive | inactive | – | – |
| CC(C)Oc1ccc2c(=O)c(-c3ccccc3)coc2c1 | inactive | inactive | – | – |
